Data from publication PMC5540273 (PLoS ONE, 2017).

Tests used:
Details in all cases: concentration: 1 μM, replicates: in singlicate; n = 1
MKK7 = system: MKK7
MKNK1 = system: MKNK1
MKNK2 = system: MKNK2
MLCK = system: T1, MLCK
T1 construct: gene MYLK3

MLK1 = system: T2, MLK1
T2 construct: gene MAP3K9

MLK2 = system: MLK2
MLK3 = system: MLK3
MRCKA = system: MRCKA
MRCKB = system: T3, MRCKB
T3 construct: gene CDC42BPB

MST1R = system: MST1R
MST1 = system: T4, MST1
T4 construct: gene STK4

MST2 = system: T5, MST2
T5 construct: gene STK3

MST3 = system: T6, MST3
T6 construct: gene STK24

MST4 = system: MST4
MTOR = system: MTOR
MUSK = system: MUSK
MYLK2 = system: MYLK2
MYLK4 = system: MYLK4
MYLK = system: MYLK
MYO3A = system: MYO3A
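Also: KINOMEscan kinase panel screen.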

Row | SMILES | %Inh (MKK7) [%] | %Inh (MKNK1) [%] | %Inh (MKNK2) [%] | %Inh (MLCK) [%] | %Inh (MLK1) [%] | %Inh (MLK2) [%] | %Inh (MLK3) [%] | %Inh (MRCKA) [%] | %Inh (MRCKB) [%] | %Inh (MST1R) [%] | %Inh (MST1) [%] | %Inh (MST2) [%] | %Inh (MST3) [%] | %Inh (MST4) [%] | %Inh (MTOR) [%] | %Inh (MUSK) [%] | %Inh (MYLK2) [%] | %Inh (MYLK4) [%] | %Inh (MYLK) [%] | %Inh (MYO3A) [%]
1 | CC(C)(C)n1cnc2c(N)ncnc21 [SKF-97359] | 21 | 54 | 0 | 0 | 0 | 0 | 0 | 0 | 0 | 0 | 9 | 0 | 44 | 0 | 6 | 0 | 0 | 0 | 27 | 0
2 | O=C1Cc2cc(Nc3nc(NCc4cccc(S(=O)(=O)C(F)(F)F)c4)ncc3C(F)(F)F)ccc2N1 | 0 | 0 | 0 | 10 | 0 | 32 | 3 | 5 | 10 | 0 | 14 | 27 | 0 | 1 | 29 | 0 | 0 | 8 | 2 | 0
3 | N#Cc1c(N2CCOCC2)sc(-c2ccn[nH]2)c1-c1ccc(Cl)cc1 | 20 | 26 | 0 | 0 | 0 | 5 | 22 | 0 | 0 | 1 | 21 | 0 | 19 | 0 | 0 | 0 | 8 | 5 | 23 | 3
4 | COc1ccc(Nc2ncc(C#N)c(Nc3ccccc3C(N)=O)n2)cc1N1CCN(C)CC1.Cl [GSK1558669] | 0 | 30 | 98.2 | 99.7 | 98.7 | 100 | 100 | 44 | 87 | 86 | 98.3 | 51 | 95.5 | 99.4 | 0 | 80 | 98.2 | 98.2 | 99.4 | 76
5 | Cc1cccc(Cn2ccn3c(=O)cc(N4CCOCC4)nc23)c1 [GSK2297542] | 0 | 0 | 3 | 0 | 18 | 0 | 18 | 0 | 6 | 39 | 7 | 0 | 23 | 0 | 17 | 2 | 4 | 6 | 41 | 11
6 | NCC(NC(=O)c1cc(-c2cn[nH]c2)c(-c2ccnc3[nH]ccc23)s1)c1ccccc1.O=C(O)C(F)(F)F.O=C(O)C(F)(F)F (centres unmarked) [GSK1325775] | 0 | 63 | 94.2 | 96.3 | 0 | 0 | 0 | 80 | 98.6 | 5 | 0 | 12 | 1 | 45 | 5 | 0 | 45 | 100 | 63 | 32
7 | Cc1nnc(-c2ccc3occ(-c4ccc(C(C)O)cc4)c3c2)o1 (centres unmarked) | 0 | 16 | 0 | 14 | 6 | 14 | 0 | 10 | 0 | 15 | 0 | 0 | 0 | 0 | 0 | 4 | 14 | 4 | 26 | 0
8 | O=c1cc(N2CCOCC2)nc2n(Cc3cccc4ccccc34)ccn12 [GSK2333389] | 0 | 0 | 3 | 0 | 0 | 2 | 0 | 0 | 0 | 12 | 0 | 9 | 0 | 0 | 0 | 0 | 0 | 0 | 0 | 0
9 | NS(=O)(=O)c1cccc(-c2ccc3ncc(N4CCOCC4)nc3c2)c1 [GSK1535721] | 16 | 0 | 0 | 2 | 0 | 27 | 1 | 0 | 2 | 26 | 0 | 0 | 0 | 0 | 9 | 0 | 0 | 12 | 2 | 15
10 | COCCNC(=O)c1ccc(-c2cc(C(=O)NC3CC3)cc(F)c2C)cc1 [GW868318] | 37 | 22 | 25 | 13 | 0 | 41 | 0 | 0 | 14 | 20 | 17 | 24 | 3 | 38 | 0 | 28 | 1 | 5 | 29 | 5
11 | CN(C(=O)c1ccc(-c2cc(-c3c[nH]nc3-c3ccccn3)ccn2)cc1)C1CCOCC1 [GW810083] | 0 | 0 | 37 | 0 | 0 | 0 | 0 | 4 | 10 | 0 | 8 | 13 | 34 | 0 | 10 | 0 | 0 | 0 | 0 | 0
12 | CN1c2ccc(NCc3ccc(F)cc3)cc2-c2c(cnn2C)S1(=O)=O | 0 | 0 | 0 | 0 | 15 | 22 | 0 | 0 | 0 | 0 | 0 | 28 | 0 | 0 | 20 | 3 | 0 | 0 | 12 | 0
13 | CCCCCc1nc2c(N)ncnc2n1CCCCC [SKF-97255] | 0 | 6 | 0 | 0 | 0 | 50 | 0 | 0 | 0 | 0 | 0 | 0 | 0 | 0 | 0 | 0 | 6 | 12 | 17 | 1
14 | O=c1cc(N2CCOCC2)nc2n(Cc3cccc(Cl)c3Cl)c(C3CC3)nn12 [GSK2358994] | 0 | 0 | 0 | 0 | 0 | 0 | 14 | 0 | 0 | 14 | 0 | 41 | 4 | 0 | 0 | 0 | 0 | 0 | 14 | 0
15 | CC(C)Oc1ccc2c(-c3ccnc(Nc4ccc(N5CCN(C)CC5)cc4)n3)cnn2n1 [GW696155] | 0 | 37 | 84 | 42 | 0 | 0 | 0 | 35 | 0 | 0 | 0 | 0 | 59 | 16 | 27 | 42 | 61 | 99.6 | 17 | 30
16 | CN1c2ccc(CNc3ccc(F)cc3)cc2-c2c(cnn2C)S1(=O)=O | 0 | 15 | 0 | 3 | 0 | 24 | 0 | 0 | 0 | 0 | 0 | 0 | 0 | 0 | 24 | 0 | 0 | 0 | 4 | 0

Row | SMILES | %Inh (MKK7) [%] | %Inh (MKNK1) [%] | %Inh (MKNK2) [%] | %Inh (MLCK) [%] | %Inh (MLK1) [%] | %Inh (MLK2) [%] | %Inh (MLK3) [%] | %Inh (MRCKA) [%] | %Inh (MRCKB) [%] | %Inh (MST1R) [%] | %Inh (MST1) [%] | %Inh (MST2) [%] | %Inh (MST3) [%] | %Inh (MST4) [%] | %Inh (MTOR) [%] | %Inh (MUSK) [%] | %Inh (MYLK2) [%] | %Inh (MYLK4) [%] | %Inh (MYLK) [%] | %Inh (MYO3A) [%]
17 | Nc1nccc(-c2c(-c3ccc(F)cc3)ncn2C2CCN(CC(F)(F)F)CC2)n1 [SB-236560] | 30 | 34 | 35 | 0 | 0 | 0 | 2 | 0 | 14 | 17 | 96.9 | 0 | 0 | 0 | 0 | 22 | 0 | 0 | 1 | 0
18 | NS(=O)(=O)c1cccc(-c2ccc3nccc(-c4cccc(S(N)(=O)=O)c4)c3c2)c1 [GW867253] | 0 | 0 | 0 | 0 | 0 | 41 | 0 | 3 | 7 | 0 | 11 | 0 | 5 | 0 | 32 | 10 | 0 | 2 | 0 | 0
19 | COc1cc2c(cc1OC[C@@H](O)CO)ncc1c3ccc(C#N)cc3[nH]c21 | 0 | 97.1 | 99.4 | 94.5 | 3 | 0 | 0 | 0 | 0 | 9 | 0 | 67 | 11 | 12 | 52 | 0 | 44 | 99 | 3 | 0
20 | COc1ccc(COc2cc(-n3cnc4ccccc43)sc2C(N)=O)cc1 [GSK1024304] | 0 | 13 | 1 | 0 | 0 | 0 | 4 | 0 | 0 | 25 | 0 | 0 | 0 | 0 | 0 | 14 | 0 | 0 | 0 | 0
21 | Cc1nnc(-c2ccc3ncc(-c4ccc(S(C)=O)cc4)n3c2)o1 (centres unmarked) | 18 | 0 | 35 | 0 | 0 | 0 | 0 | 9 | 0 | 0 | 0 | 0 | 14 | 0 | 29 | 0 | 8 | 5 | 18 | 0
22 | CCc1ccnc(/C=C/c2n[nH]c3cc(Sc4ccccc4C(=O)NC)ccc23)c1 | 0 | 0 | 0 | 1 | 9 | 4 | 20 | 0 | 1 | 16 | 6 | 36 | 19 | 4 | 12 | 0 | 0 | 0 | 0 | 0
23 | Cl.Nc1ncnc2occ(-c3ccc(NC(=O)Nc4cc(C(F)(F)F)ccc4F)cc3)c12 [SB-707548] | 22 | 56 | 98 | 44 | 40 | 65 | 65 | 11 | 0 | 28 | 50 | 26 | 52 | 8 | 16 | 100 | 37 | 26 | 21 | 96.6
24 | COC(=O)Nc1nc2cc(Oc3ccc(NC(=O)Nc4cc(F)ccc4F)cc3)ccc2[nH]1.Cl [GW701424] | 0 | 23 | 12 | 0 | 0 | 0 | 0 | 16 | 0 | 29 | 0 | 0 | 6 | 0 | 15 | 99.1 | 0 | 0 | 0 | 33
25 | NS(=O)(=O)CCc1cccc(Nc2nccc(-c3c(-c4cccc(NC(=O)c5c(F)cccc5F)c4)nn4ccccc34)n2)c1 [GSK336735] | 100 | 0 | 0 | 20 | 0 | 3 | 43 | 92.2 | 96.2 | 62 | 94.9 | 74 | 13 | 0 | 8 | 40 | 0 | 0 | 14 | 26
26 | COc1ccc(S(=O)(=O)NC2CCN(c3cc(C)nc(Nc4cccc(C#N)c4)n3)CC2)cc1.O=C(O)C(F)(F)F [GSK1653539] | 0 | 0 | 20 | 0 | 0 | 0 | 27 | 0 | 0 | 48 | 0 | 0 | 13 | 0 | 28 | 0 | 0 | 0 | 3 | 17
27 | COc1ccc(Nc2nccc(N3CCC(NC(=O)Nc4cc(C)ccc4C)C3)n2)cc1 (centres unmarked) [GSK1379741] | 28 | 0 | 5 | 11 | 0 | 0 | 0 | 24 | 0 | 55 | 0 | 1 | 0 | 0 | 11 | 0 | 0 | 0 | 0 | 0
28 | O=C(Nc1cccc(-c2nn3ncccc3c2-c2ccnc(Nc3cccc(C(F)(F)F)c3)n2)c1)c1c(F)cccc1F [GSK299495] | 0 | 0 | 24 | 11 | 0 | 0 | 0 | 58 | 68 | 44 | 9 | 23 | 0 | 0 | 17 | 26 | 0 | 0 | 11 | 41
29 | O=C(Nc1n[nH]c2cc(-c3cccc(F)c3)ccc12)C1CC1 [SB-735464] | 19 | 0 | 29 | 35 | 0 | 0 | 4 | 4 | 0 | 15 | 11 | 0 | 17 | 17 | 0 | 0 | 77 | 6 | 2 | 3
30 | Fc1ccc(-c2ncn(CCCN3CCOCC3)c2-c2ccccn2)cc1 [SB-211742] | 0 | 0 | 0 | 0 | 0 | 27 | 0 | 0 | 0 | 0 | 2 | 32 | 9 | 0 | 27 | 0 | 3 | 0 | 0 | 0
31 | Nc1nc(-c2ccc3c(N)n[nH]c3c2)cc(N2CCCC2)n1 [GSK2227430] | 0 | 4 | 12 | 0 | 0 | 6 | 0 | 6 | 0 | 1 | 0 | 0 | 0 | 0 | 0 | 0 | 0 | 2 | 9 | 0
